# Screens from PubChem.
# Hits are enriched below; roughly 1.4% of the tested compounds scored in any of these assays.
# AmpC inh no detg: blocks E. coli AmpC beta-lactamase in detergent-free assay | P00811 | AmpC nitrocefin hydrolysis, absorbance 480 nm, 0.0001% Triton | Potency, µM (top dose mostly 57.1 µM), for the others: at the highest dose activity change, negative = inhibition, most hits filed as inhibitors | AID 485341 | 330,000 tested, 0.52% active;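 further: plate controls were no compound for no effect and no enzyme for full effect; nearly all actives have a fitted effect of over 20% in size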
#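 20 mM phosphate pH 7.0 + 0.01% (detergent screen) or 0.0001% Triton X-100; 5.3 nM AmpC reagent; cpd preinc 15 min RT; nitrocefin (800 uM stock) to start; A480 q20 s × 4 min; Activity was normalised to no-enzyme and no-compound control wells.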
# RE007 growth inh: less growth of the S. pombe RE007 Vpr strain | Potency, µM (top dose mostly 92.2 µM), for inactives: at the top dose activity change, negative = less growth, most hits filed as inhibitors | AID 651644 | S. pombe RE007 Vpr strain, BacTiter-Glo ATP luminescence, 24 h | 360,000 tested, 0.21% active; active means well fitted falling curve with a large enough effect; inconclusive means small, poorly fitted or top-dose-only effect; inactive means no such curve, though single readings can be large or run the other way; further: nearly all actives have a fitted effect of over 50% in size
#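 Fission yeast strain RE007, carrying one chromosomally integrated HIV-1 vpr copy, was seeded at OD 0.01 in PMG+AL medium with 23 nL pinned compound. After 24 h at 30 °C and 99% humidity, viability was read by BacTiter-Glo luminescence.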
# AmpC detergent: inhibitors of E. coli AmpC beta-lactamase with detergent; 370,000 tested, 0.041% active; AmpC hydrolysis of nitrocefin, absorbance 480 nm, 0.01% Triton; AID 485294; Potency, µM (top dose mostly 114 µM), without a hit: at the highest dose activity change, negative = inhibition, usual class: inhibitors; P00811;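 further: 0% = no-compound wells and -100% = no-enzyme wells; nearly all actives have a fitted effect of over 25% in size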
#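 20 mM phosphate pH 7.0 + 0.01% (detergent screen) or 0.0001% Triton X-100; 5.3 nM AmpC reagent; cpd preinc 15 min RT; nitrocefin (800 uM stock) to start; A480 q20 s × 4 min; Activity was normalised to no-enzyme and no-compound control wells.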
# TbPYK inhibitor: blocks Trypanosoma brucei pyruvate kinase. Q57TT1. TbPYK enzyme, Kinase-Glo Plus ATP luminescence, 45 min. Potency, µM (titrated, usually from 76.8 µM), inactives show top-dose activity, negative = inhibition, actives largely listed as inhibitors. 410,000 tested, 0.12% active. AID 624173; further: nearly all actives have a fitted effect of over 50% in size
#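 ADP (130 uM final) triggers the TbPYK reaction after compound addition; incubation is 45 min at room temperature. Kinase-Glo Plus is then added and luminescence imaged. Normalized data are fitted to concentration-effect curves.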
# LmPK inh: blocks Leishmania mexicana pyruvate kinase activity; Q27686; purified LmPK, Kinase-Glo ATP luminescence, 1 h; Potency, µM (series often up to 57.5 µM), without a hit: at the highest dose activity change, negative = inhibition, usual class: inhibitors; 290,000 tested, 0.37% active; AID 1721
# Target sequence (Q27686 whole entry, looked up): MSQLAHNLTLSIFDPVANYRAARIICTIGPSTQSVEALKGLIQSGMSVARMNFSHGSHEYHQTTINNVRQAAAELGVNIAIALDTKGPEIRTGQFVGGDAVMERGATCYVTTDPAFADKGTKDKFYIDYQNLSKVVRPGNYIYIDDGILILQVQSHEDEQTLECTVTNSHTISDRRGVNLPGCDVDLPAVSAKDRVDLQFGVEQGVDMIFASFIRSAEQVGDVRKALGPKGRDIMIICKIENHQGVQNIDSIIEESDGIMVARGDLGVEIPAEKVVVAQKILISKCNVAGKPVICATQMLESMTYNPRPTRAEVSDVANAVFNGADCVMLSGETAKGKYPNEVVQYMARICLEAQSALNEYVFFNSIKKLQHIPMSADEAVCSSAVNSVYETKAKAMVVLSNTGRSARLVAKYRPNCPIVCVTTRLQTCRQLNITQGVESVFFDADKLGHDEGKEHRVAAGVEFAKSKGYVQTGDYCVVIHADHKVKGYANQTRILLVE
#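 Purified LmPK (0.1 nM) converted ADP (0.1 mM) to ATP with PEP (0.5 mM) in imidazole buffer pH 7.2 with KCl and MgCl2, 1 h at room temperature. ATP was read by Kinase-Glo luminescence; data normalized to uninhibited and no-enzyme controls.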
# Giardia FBPA inh-1: inhibitors of Giardia lamblia fructose-1,6-bisphosphate aldolase; Potency, µM (highest dose often 59.6 µM), without a hit: top-dose activity, negative = inhibition, usual class: inhibitors; 290,000 tested, 0.71% active; A8B2U2; purified Giardia FBPA; further: nearly all actives have a fitted effect of over 55% in size
#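 Giardia FBPA (40 nM reagent) was preincubated 10 min at RT with compound (up to 57.5 uM final), then substrate plus GAPDH/TPI/NAD/arsenate coupling system with diaphorase/resazurin was added; resorufin fluorescence (525/598 nm) was read after 20 min.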
# Giardia growth: blocks growth of Giardia lamblia trophozoites; Potency, µM (titrated, usually from 57.5 µM), without a hit: top-dose activity change, negative = inhibition, most hits filed as inhibitors; Giardia lamblia trophozoite growth inhibition; 1,500 tested, 5% active; shares compounds with Giardia FBPA inh-1;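 further: trophozoites exposed to compound for 48 h at 37 °C; nearly all actives have a fitted effect of over 70% in size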
# Mammalian tox: toxic to mammalian cells in Giardia aldolase counter-screen; shares compounds with Giardia FBPA inh-1; mammalian cell viability counter-screen, qHTS; Potency, µM (series often up to 57.5 µM), for inactives: top-dose viability change, negative = toxicity, actives largely listed as inhibitors; 1,500 tested, 4% active; AID 2786;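 further: Chinese hamster ovary cells used as mammalian cytotoxicity surrogate; viability measured as cellular ATP by luminescence; compound exposure lasted 48 h before reading; nearly all actives have a fitted effect of over 60% in size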
# Giardia FBPA inh-2: confirmation of Giardia fructose-bisphosphate aldolase inhibitors; shares compounds with Giardia FBPA inh-1; purified Giardia aldolase enzyme activity, qHTS; Potency, µM (titrated, usually from 57.5 µM), for inactives: top-dose activity change, negative = inhibition, usual class: inhibitors; 1,500 tested, 5% active; further: nearly all actives have a fitted effect of over 45% in size
# Rabbit aldolase: blocks rabbit muscle aldolase in Giardia aldolase selectivity test | shares compounds with Giardia FBPA inh-1 | Rabbit muscle FBPA enzyme inhibition, selectivity counter-screen | Potency, µM (doses to about 57.5 µM), for inactives: top-dose activity, negative = inhibition, usual class: inhibitors | 1,500 tested, 4% active | AID 2794; further: nearly all actives have a fitted effect of over 60% in size
# GAPDH counter: counter-screen for Giardia aldolase inhibitors: GAPDH coupling enzyme. GAPDH coupling enzyme counterscreen, biochemical, qHTS. Potency, µM (highest dose often 57.5 µM), without a hit: at the highest dose activity change, negative = inhibition, hits mostly inhibitors. 1,500 tested, 6% active. shares compounds with Giardia FBPA inh-1. AID 2795; further: nearly all actives have a fitted effect of over 55% in size
# Active calls of the source: *; ? = inconclusive; / = no result given; [ ] = remark or other dose. Unless noted, the call rests on the fitted dose curve; in most records, active means well fitted curve in the direction sought with a large enough effect; inconclusive means small, poorly fitted or top-dose-only effect, or another doubt; inactive means no such curve, though single readings can be large; an effect the other way counts as inactive or inconclusive. Unless noted, on the % scale 0 is the no-effect control and ±100 the full control effect; potency means the concentration at half of the fitted maximal effect.
SMILES,AmpC inh no detg,RE007 growth inh,AmpC detergent,TbPYK inhibitor,LmPK inh,Giardia FBPA inh-1,Giardia growth,Mammalian tox,Giardia FBPA inh-2,Rabbit aldolase,GAPDH counter
O=C(NC(=S)Nc1ccccc1Br)c1cccnc1,-4%,1%,-11%,5%,-3%,6.3µM*,?,-9%,-7%,5%,-1%
O=C(/C=C\Nc1cccc(F)c1)c1cccs1,-18%,?,-9%,-7%,?,6%,/,/,/,/,/
COc1cc(NC(=O)CSc2nc3nc(C)c(Cc4ccccc4)c(C)n3n2)cc(OC)c1OC,/,/,5%,0%,/,/,/,/,/,/,/
Cc1ccc2nc(NC(=O)CSc3nccn3Cc3ccccc3)sc2c1,/,/,0%,-1%,/,/,/,/,/,/,/
COC1CCCCC1Nc1ccc(C)c(C)c1 (stereo not drawn),-21%,-4%,-12%,10%,4%,20µM*,15%[10.4 µM],16%,-6%,4%,3%
CCC1(C)Cc2c(C#N)c(N)sc(=S)c2CO1 (stereo not drawn),-18%,-3%,-9%,-7%,8%,2.2µM*,6%[10.4 µM],-6%,-17%,-6%,-13%
CCOC(=O)Cn1c(=O)oc2cc(S(=O)(=O)N3CCN(c4ccc(F)cc4)CC3)ccc21,/,/,-5%,3%,/,/,/,/,/,/,/
CCOC(=O)C1CCN(Cc2ccccn2)CC1,-3%,/,-14%,/,0%,18µM*,?,-2%,0%,11%,5%
CCOc1ccc(OCC)c(NC(=O)CN2CCN(CC(=O)NC(C)C)CC2)c1,16%,-4%,-9%,2%,-7%,32µM*,25%,-12%,-1%,2%,8%
O=C(CCSc1ccccc1)Nc1nnc(-c2cccs2)o1,-19%,0%,5%,2%,4%,16µM*,-13%[10.4 µM],-14%,3%,5%,6%
Cc1cccnc1NC(=S)Nc1ccc(F)cc1F,-12%,-17%,-1%,-6%,-7%,20µM*,?,6%,-3%,12%,-6%
COCCn1c(CCC(=O)Nc2ccc(OC)c(OC)c2)nc2cccnc21,/,/,21%,-3%,/,/,/,/,/,/,/
CCN1CCN(CCCN(Cc2ccco2)C(=S)Nc2ccc(C)c(Cl)c2)CC1,72%,-19%,0%,-6%,4%,0%,/,/,/,/,/
O=C(CSc1nccc(-c2cccs2)n1)Nc1cccc(Cl)c1Cl,-25%,-4%,6%,-7%,3%,-1%,/,/,/,/,/
Cc1ccccc1C(=O)Nc1nnc(-c2cccnc2)o1,-21%,9%,6%,-5%,10%[11.5 µM],16µM*,?,6%,7%,0%,7%
COC(=O)c1ccc(OCC2c3cc(OC)c(OC)cc3CCN2C(=O)c2cccc(C)c2)cc1 (stereo not drawn),/,/,-1%,-11%,/,/,/,/,/,/,/
